Shown is part of a subset that was picked to be rich in hits.
Pf Dd2 inh: Plasmodium falciparum Dd2 growth inhibition; AID 1347417; P. falciparum Dd2 growth, SYBR Green, 72 h; Potency, µM (titrated, usually from 28.9 µM), for the others: at the highest dose activity, negative = inhibition, usual class: inhibitors; 4.3% of 120,000 active; active = well fitted inhibition curve with a large enough effect;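 note: plate controls were DMSO vehicle for no effect and reference drug for full effect; nearly all actives have a fitted effect of over 65% in size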
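Infected erythrocytes (Dd2, 0.3% parasitemia, 2.5% hematocrit final) are added to compound in RPMI-1640/Albumax II medium, grown 72 h at 37C in low oxygen, then lysed with saponin/Triton-X containing SYBR Green and read by fluorescence.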
* hit, by the source's call; [ ] = dose if it differs, or a comment. Potency is the fitted concentration of half-maximal effect.

How did CC1CCN(CC2CCCN(C(=O)c3cnccn3)CC2)CC1 (stereo not given) do in these assays?
Pf Dd2 inh: 0.6%

What do the screens show for `Cc1cc(=O)n(CC(=O)Nc2cccc(F)c2)c(-c2ccccc2)n1`?
Pf Dd2 inh: inactive

How did CNC(=O)c1cccc(-c2cnc(Nc3ccc(Cl)cn3)c3c2CCO3)c1 do in these assays?
Pf Dd2 inh: inactive

What do the screens show for `COCCN1C(=O)c2ccccc2C(C(=O)NCCc2ccccc2)C12CCCC2` (stereo not given)?
Pf Dd2 inh: -19.7%

Results for Cc1nccn1CCCN1CCC2(CC1)C(C(=O)O)CC(=O)N2C (stereo not given) ?
Pf Dd2 inh: -4.9%

How did O=C(c1ccccn1)N1CCC(N2CCOC2=O)CC1 do in these assays?
Pf Dd2 inh: 92.8%[44.1 µM]

What do the screens show for `CC(C)C(=O)N1Cc2ccccc2CC2(CCCN(CC3CCCCC3)C2)C1` (stereo not given)?
Pf Dd2 inh: 0.251µM*

Results for CN1C(=O)C(CC(=O)N(C)C2CCNCC2)(Cc2ccccc2)c2ccccc21 (stereo not given) ?
Pf Dd2 inh: -21.6%

What do the screens show for `COc1ccc(-c2cc3ccc(O)c(CN4CCC(C)CC4)c3oc2=O)cc1`?
Pf Dd2 inh: 2.24µM*

Results for O=C(Cc1ccc(Cl)cc1)Nc1ccc2oc(-c3ccccc3F)nc2c1 ?
Pf Dd2 inh: inactive

Results for CCCC(=O)Nc1ccc2c(c1)nc(CN1CCN(C(=O)OCC)CC1)n2C(C)C ?
Pf Dd2 inh: -6.6%

Results for Cc1nc(CN2CCOc3c(O)cc(-c4nc5ccccc5s4)cc3C2)no1 ?
Pf Dd2 inh: -24.9%

How did Cc1ccc(C(=O)N2C[C@@H](CO)[C@H](c3ccccn3)C2)c(=O)[nH]1 do in these assays?
Pf Dd2 inh: 29.6%

What do the screens show for `COc1cccc(NC(=O)CSc2nc(-c3ccccc3)nc3c2Cc2cc(Cl)ccc2O3)c1`?
Pf Dd2 inh: 25.0%

Results for Cc1cnc(C(=O)NC2C[C@H]3CC[C@@H](C2)N3C(=O)c2ccc(C)s2)cn1 (stereo not given in full) ?
Pf Dd2 inh: inactive

How did O=C(c1cccs1)N1C[C@@H]2C[C@H](C1)c1c(-c3ccc(Cl)cc3)ccc(=O)n1C2 do in these assays?
Pf Dd2 inh: -4.6%[44.1 µM]

How did CC1CCN(Cc2ccc(C(=O)N3CCCC4(CCNC4)C3)o2)CC1 (stereo not given) do in these assays?
Pf Dd2 inh: 2.9%

How did O=C(CCc1nc(C2CCCN2C(=O)C2CC2)no1)NCCC1=CCCCC1 (stereo not given) do in these assays?
Pf Dd2 inh: inactive

What do the screens show for `Cc1cccc(-c2cn[nH]c2C2CCN(C(=O)c3ccc(C)[nH]c3=O)CC2)c1`?
Pf Dd2 inh: -5.9%

What do the screens show for `CNC(=O)[C@@H]1CN(C(=O)c2ccncc2)C[C@H]1CO`?
Pf Dd2 inh: 40.6%

Results for O=C(O)c1cccc2c1CCN2C(=O)c1ccccc1 ?
Pf Dd2 inh: -9.5%

Results for CNC(=O)[C@@H]1CN(C(=O)COc2ccc(Cl)cc2)C[C@H]1COC ?
Pf Dd2 inh: -8.5%

Results for COc1cccc(CNC2(Cc3cc(C(C)(C)O)on3)COC2)c1 ?
Pf Dd2 inh: 28.5%[44.1 µM]

What do the screens show for `COc1ccc(C(=O)N[C@@H]2CN(Cc3cccnc3)C[C@H]2CN(C)C)cc1F`?
Pf Dd2 inh: 24.8%

Results for CC1=C[C@@H](CN(CC2CC2)CC2CC2)[C@H](C(C)C)C[C@H]1Cc1nc2ccncc2[nH]1 ?
Pf Dd2 inh: -1.0%[44.1 µM]

Results for Cc1ccc(-c2cc3c(=O)n(CCNC(=O)c4ccc(F)cc4)ccn3n2)c(C)c1 ?
Pf Dd2 inh: 2.82µM*

Results for O=C(Cc1c[nH]c2ccccc12)NC1CCCc2c1[nH]c1ccc(F)cc21 (stereo not given) ?
Pf Dd2 inh: 12.6µM*

How did CC(C)(C)CC(=O)N1C[C@@H]2C[C@H](C1)c1ccc(NC(=O)Nc3cccc(F)c3)c(=O)n1C2 do in these assays?
Pf Dd2 inh: inactive

How did COCC(=O)NC[C@@H]1C=C(C)[C@H](Cc2nc3ccc(C(=O)OC)cc3[nH]2)C[C@H]1C(C)C do in these assays?
Pf Dd2 inh: 11.2µM*

How did Cn1ccnc1C(=O)N1CCC(N2C[C@H](O)C[C@H]2C(=O)NC2CCCCC2)CC1 do in these assays?
Pf Dd2 inh: -6.9%

What do the screens show for `COc1cccc(C(=O)NCC2(COc3ccccc3)C[C@@H](O)[C@@H](O)C2)c1` (stereo not given in full)?
Pf Dd2 inh: inactive

How did O=C1NC[C@@H](CCC(=O)N2CCN(c3ccccn3)CC2)N2C[C@@H](NCc3ccc(CO)o3)C[C@@H]12 do in these assays?
Pf Dd2 inh: 3.0%

Results for OCCC1CN(Cc2cc(F)cc(F)c2)CCN1Cc1cccs1 (stereo not given) ?
Pf Dd2 inh: -16.0%

Results for CCOC(=O)c1cnc2c(ccc3ccccc32)c1Nc1ccccc1OC ?
Pf Dd2 inh: 8.6%

Results for O=C(O)CCn1ncc2cc(OC3CCN(C(=O)c4cc(F)ccc4Cl)CC3)ccc21 ?
Pf Dd2 inh: -10.4%

What do the screens show for `CCn1c(-c2ccc(S(=O)(=O)N3CCOCC3)cc2)csc1=Nc1ccc(C)c(Cl)c1`?
Pf Dd2 inh: -20.3%

How did COCCNC(=O)c1cc(Br)cn2ccnc12 do in these assays?
Pf Dd2 inh: -1.1%[44.1 µM]

What do the screens show for `CCC(C(=O)Nc1cc(-c2nc3cccnc3s2)ccc1C)c1ccccc1` (stereo not given)?
Pf Dd2 inh: 10µM*

How did Cc1ccc(Cl)cc1N1CCN(C(=O)c2ccc3c(c2)N(Cc2ccc(F)cc2)CCS3)CC1 do in these assays?
Pf Dd2 inh: 7.94µM*
